The panel holds about 83,000 compounds, 20% with a hit somewhere; the sample as a whole holds those more often.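 Step 1: grow cells in 96-well plates. Step 2: add test compound at a single concentration. Step 3: incubate 48 h. Step 4: record percent growth.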 Values without a mark were called inactive. Calls of active or inactive are those of the source. How the source made its calls: active means growth percent below 10; inactive means the rest.
Assays:
Test in all cases: NCI-60 one-dose screen, 48 h (100 = growth as untreated, 0 = no growth, -100 = all killed)
Conditions in all cases: 10 µM unless noted
[1] = system: NCI-H23 lung
[2] = system: NCI-H226 lung
[3] = system: NCI-H322M lung
[4] = system: HOP-62 NSCLC
[5] = system: NCI-H460 lung
[6] = system: HOP-92 NSCLC
[7] = system: NCI-H522 lung
[8] = system: A549/ATCC NSCLC
[9] = system: 786-0 renal
[10] = system: COLO 205 colon

Structure (SMILES) | growth [1] [%] | growth [2] [%] | growth [3] [%] | growth [4] [%] | growth [5] | growth [6] | growth [7] [%] | growth [8] [%] | growth [9] [%] | growth [10] [%]
COC1OC(CO)C(OC)C(O)C1O (stereo not given) | 105 | 102 | 99.9 | 102 | 97.4% | 111% | 113 | 103 | 101 | 113
Ic1cccs1 | 97.7 | 107 | 105 | 99 | 108% | 121% | 97.5 | 98 | 105 | 117
C=C1SC(=Nc2c(C)cccc2C)N(c2nc(Cl)nc(Cl)n2)C12CCCCC2 | 103 | 104 | 85.4 | 105 | 110% | 105% | 82.9 | 96.2 | 99.9 | 109
O=C(Nc1c(Cl)cc(Cl)cc1Cl)ON=C1CCCCC1 | 104 | 99.4 | 106 | 100 | 111% | 132% | 95.2 | 99.2 | 99.8 | 126
CC(C)c1ccc(C(=O)OCCCl)cc1 | 94 | 106 | 92.7 | 82.2 | 105% | 163% | 97.2 | 97.9 | 95.2 | 110
CCN(CC)CCCC(C)NC(=S)N/N=C(\C)c1ccccn1 (stereo not given) | 73.1 | 33.2 | 31.9 | 45.4 | 24.7% | 46.1% | 47.2 | 48.9 | 23.4 | 28.9
C/C(=N\N=C(/C)c1cccc([N+](=O)[O-])c1)c1cccc([N+](=O)[O-])c1 | 90.3 | 111 | 96.1 | 74.3 | 86.4% | 87.5% | 57.3 | 79.3 | 77.4 | 79.8
O=C(O)c1ccc(OCc2ccccc2)cc1 | 95.5 | 90.2 | 93.5 | 93 | 108% | 93.2% | 92.4 | 94.5 | 99.4 | 104
Cc1[nH]n(-c2ccccc2)c(=O)c1C=NC(=S)C(N)=S | 98.1 | 99.7 | 110 | 104 | 107% | 84% | 86.2 | 93.6 | 104 | 106
NNc1ncnc2c1ncn2C1OC(CO)C(O)C1O (stereo not given) | 66 | 55.8 | 40 | 15 | 2.13% (active) | 34.9% | 20.1 | 18 | 35.9 | 40.4
Cc1c(Cl)cccc1NC(=S)NC(=O)c1ccccc1 | 85.5 | 90.8 | 97.4 | 110 | 103% | 71.8% | 59 | 75 | 120 | 109
COc1cccc(N=CNc2cccc(OC)c2)c1 | 98.3 | 99.7 | 96 | 103 | 109% | 93.5% | 85.6 | 92.4 | 98.8 | 107
C=CC(C)C(C)(C)O (stereo not given) | 108 | 98.8 | 98.3 | 102 | 102% | 105% | 94.4 | 94.6 | 89.4 | 110
Cc1[nH]nc(C(N)=O)c1[N+](=O)[O-] | 89.2 | 87.6 | 105 | 77.5 | 98.9% | 84.1% | 106 | 101 | 103 | 102
OCC1OC(n2ccc3c2ncn2ncnc32)C(O)C1O (stereo not given) | 35.8 | 25.1 | 38.4 | 37.3 | 26.5% | -0.422% (active) | 82.7 | 50.6 | 31.9 | 35
CCOC(=O)CSCCC#N | 95.3 | 98.3 | 101 | 82.3 | 106% | 102% | 96.3 | 101 | 93.5 | 107
CC(=O)O[C@H]1CC[C@]2(C)C3=C(C(=O)C[C@H]2C1(C)C)[C@]1(C)CC[C@H]([C@H](C)CCC(=O)O)[C@@]1(C)CC3=O | 98.3 | 107 | 105 | 95.4 | 89.8% | 107% | 81.8 | 101 | 107 | 103
CC(C)c1ccccc1NC(=O)N1CCC(C(C)C)CC1 | 107 | 95.4 | 97.7 | 107 | 107% | 95.8% | 106 | 101 | 103 | 117
OCCc1ccc(Cl)cc1 | 104 | 99.9 | 101 | 95.9 | 109% | 105% | 89.8 | 88.8 | 95.6 | 109
O=C(OC1CCCC1)c1ccccc1Cl | 106 | 104 | 99.7 | 97.1 | 101% | 96.2% | 93.1 | 105 | 101 | 107
O=c1cc(Cl)nc2ccccn12 | 98.8 | 106 | 107 | 103 | 106% | 94% | 99.7 | 107 | 108 | 127
O=C(CC(CC(=O)c1ccccc1)c1ccccn1)c1ccccc1 | 92.9 | 95.7 | 102 | 105 | 102% | 94.7% | 95.1 | 98.5 | 113 | 101
Cc1ccc(C)c2c1CCC2=O | 95.4 | 91.4 | 101 | 93.2 | 97.4% | 94.7% | 96.7 | 114 | 99.6 | 114
O=C(Nc1ccccc1)c1ccco1 | 96.2 | 99.1 | 101 | 101 | 108% | 98.8% | 100 | 97.9 | 92.8 | 115
O=[n+]1ccn([O-])c2ccccc21 | 96 | 89.8 | 104 | 95 | 102% | 78.6% | 118 | 113 | 103 | 100
COC(=O)c1cccc([N+](=O)[O-])c1 | 96.3 | 103 | 103 | 79.4 | 108% | 95.1% | 101 | 94.9 | 104 | 112
CC1(C)OC2C(CO)OC(n3ccc(=O)[nH]c3=O)C2O1 (stereo not given) | 102 | 98.4 | 92.5 | 88.9 | 100% | 82.8% | 81.5 | 73.2 | 105 | 100
O=C(O)c1cc(I)ccc1O | 103 | 99 | 95.7 | 100 | 108% | 121% | 111 | 93.3 | 107 | 127
O=S(=O)(O)C(C(I)I)S(=O)(=O)O | 95.4 | 98.7 | 107 | 109 | 105% | 106% | 108 | 104 | 110 | 110
COc1cc(-c2ccc(NC(=O)CC(C)=O)c(OC)c2)ccc1NC(=O)CC(C)=O | 96 | 91.4 | 102 | 98 | 109% | 98.2% | 95.5 | 88.5 | 105 | 115
